Measurements from article PMC7862700, “An all-to-all approach to the identification of sequence-specific readers for epigenetic DNA modifications on cytosine”.

What was measured:
Assay in all cases: DAPPL (digital affinity profiling via proximity ligation, sequencing); 10 mM Tris-HCl pH 7.5, 50 mM NaCl, 1 mM DTT, 4% glycerol, room temperature, 30 min; GST-TFs on glutathione beads, 16-mer random dsDNA library, 0.1% formaldehyde crosslink after washing; high values mean tight binding
[1] = target: T1, FLI1 (Homo sapiens, UniProt Q01543 1-452); details: protein: recombinant; tags: N-terminal GST; dsDNA, one strand shown
T1 sequence: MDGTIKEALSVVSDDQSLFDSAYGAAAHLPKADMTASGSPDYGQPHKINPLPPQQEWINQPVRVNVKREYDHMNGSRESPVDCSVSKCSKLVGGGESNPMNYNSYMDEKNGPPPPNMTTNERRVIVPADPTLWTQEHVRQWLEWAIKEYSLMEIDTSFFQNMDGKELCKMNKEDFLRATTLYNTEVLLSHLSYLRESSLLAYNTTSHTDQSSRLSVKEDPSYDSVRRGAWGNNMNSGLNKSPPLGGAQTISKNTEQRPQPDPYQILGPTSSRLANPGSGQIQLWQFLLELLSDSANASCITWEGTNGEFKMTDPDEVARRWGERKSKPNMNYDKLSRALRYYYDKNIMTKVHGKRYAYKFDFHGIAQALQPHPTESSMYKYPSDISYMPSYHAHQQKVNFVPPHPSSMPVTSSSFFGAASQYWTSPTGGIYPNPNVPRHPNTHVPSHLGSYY
Method in brief: (§1)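 A tag-only sample was pooled with DNA-barcoded human transcription factors that had been expressed in yeast as GST fusions and captured on glutathione beads. The pools were incubated for 30 min at room temperature with 200 nmole of a random double-stranded 16-mer DNA library in Tris/NaCl/DTT/glycerol buffer, then washed, crosslinked with 0.1% formaldehyde, proximity-ligated (BsaI/T4 ligase, 1 h, 37 °C), PCR-amplified and sequenced on an Illumina NextSeq500. Binding signal is each hexamer's read frequency for a factor divided by its frequency for the tag-only sample.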

[2] = target: T2, ELK1 (Homo sapiens, UniProt P19419 1-428); details: protein: recombinant; tags: N-terminal GST; dsDNA, one strand shown
T2 sequence: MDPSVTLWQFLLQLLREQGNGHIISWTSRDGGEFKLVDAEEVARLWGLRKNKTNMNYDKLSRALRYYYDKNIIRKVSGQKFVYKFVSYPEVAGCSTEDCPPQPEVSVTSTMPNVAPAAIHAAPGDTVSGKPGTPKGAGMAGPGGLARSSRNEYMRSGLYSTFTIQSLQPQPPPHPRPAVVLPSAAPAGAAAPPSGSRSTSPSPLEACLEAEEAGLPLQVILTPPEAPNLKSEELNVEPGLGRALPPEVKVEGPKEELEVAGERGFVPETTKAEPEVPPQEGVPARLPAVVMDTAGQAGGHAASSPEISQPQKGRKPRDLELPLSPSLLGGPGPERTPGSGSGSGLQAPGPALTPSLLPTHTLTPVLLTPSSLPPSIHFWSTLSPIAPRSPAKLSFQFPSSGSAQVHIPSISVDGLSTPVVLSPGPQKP
Method in brief: as §1

[3] = target: T3, GABPA (Homo sapiens, UniProt Q06546 1-454); details: protein: recombinant; tags: N-terminal GST; dsDNA, one strand shown
T3 sequence: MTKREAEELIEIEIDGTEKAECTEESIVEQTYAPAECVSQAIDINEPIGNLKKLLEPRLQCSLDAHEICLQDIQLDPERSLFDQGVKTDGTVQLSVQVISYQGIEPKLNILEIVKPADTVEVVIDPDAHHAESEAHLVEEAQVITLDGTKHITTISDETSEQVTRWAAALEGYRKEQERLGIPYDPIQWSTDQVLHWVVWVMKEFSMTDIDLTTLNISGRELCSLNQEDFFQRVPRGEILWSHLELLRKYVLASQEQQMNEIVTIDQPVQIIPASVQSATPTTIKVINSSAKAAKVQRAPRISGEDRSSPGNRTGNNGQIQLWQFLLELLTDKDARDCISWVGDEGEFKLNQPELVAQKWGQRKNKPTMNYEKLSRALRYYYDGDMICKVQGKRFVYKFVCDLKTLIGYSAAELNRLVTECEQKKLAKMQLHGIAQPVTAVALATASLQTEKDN
Method in brief: as §1

[4] = target: T4, ERG (Homo sapiens, UniProt P11308 1-479); details: protein: recombinant; tags: N-terminal GST; dsDNA, one strand shown
T4 sequence: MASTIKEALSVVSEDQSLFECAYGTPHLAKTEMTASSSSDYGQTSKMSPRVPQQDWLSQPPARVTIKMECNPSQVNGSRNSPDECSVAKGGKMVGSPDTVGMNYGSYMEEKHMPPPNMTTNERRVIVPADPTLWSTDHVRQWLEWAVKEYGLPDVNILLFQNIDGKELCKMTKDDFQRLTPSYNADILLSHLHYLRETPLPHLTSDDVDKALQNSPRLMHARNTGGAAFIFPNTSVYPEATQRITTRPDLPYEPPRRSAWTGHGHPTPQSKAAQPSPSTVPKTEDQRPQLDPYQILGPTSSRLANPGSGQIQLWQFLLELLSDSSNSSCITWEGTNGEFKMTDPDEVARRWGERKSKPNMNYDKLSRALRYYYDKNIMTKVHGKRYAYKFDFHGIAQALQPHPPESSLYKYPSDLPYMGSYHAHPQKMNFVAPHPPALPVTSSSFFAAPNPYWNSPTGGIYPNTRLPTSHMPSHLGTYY
Method in brief: as §1

[5] = target: ELF1 (Homo sapiens, UniProt P32519 1-619); details: protein: recombinant; tags: N-terminal GST; dsDNA, one strand shown
Method in brief: as §1

[6] = target: T5, EHF (Homo sapiens, UniProt Q9NZC4 1-300); details: protein: recombinant; tags: N-terminal GST; dsDNA, one strand shown
T5 sequence: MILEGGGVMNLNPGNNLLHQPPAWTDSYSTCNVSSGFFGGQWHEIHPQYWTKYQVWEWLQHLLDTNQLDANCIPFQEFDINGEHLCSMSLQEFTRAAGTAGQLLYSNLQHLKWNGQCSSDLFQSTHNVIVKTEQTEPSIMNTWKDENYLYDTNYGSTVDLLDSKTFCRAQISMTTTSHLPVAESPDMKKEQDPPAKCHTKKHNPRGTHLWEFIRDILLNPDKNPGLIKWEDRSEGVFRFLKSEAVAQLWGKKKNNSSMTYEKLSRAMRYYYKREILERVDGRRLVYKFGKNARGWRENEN
Method in brief: as §1

[7] = target: SPI1 (Homo sapiens, UniProt P17947 1-270); details: protein: recombinant; tags: N-terminal GST; dsDNA, one strand shown
Method in brief: as §1

[8] = target: SPIB (Homo sapiens, UniProt Q01892 1-262); details: protein: recombinant; tags: N-terminal GST; dsDNA, one strand shown
Method in brief: as §1

[9] = target: T6, ELK3 (Homo sapiens, UniProt P41970 1-407); details: protein: recombinant; tags: N-terminal GST; dsDNA, one strand shown
T6 sequence: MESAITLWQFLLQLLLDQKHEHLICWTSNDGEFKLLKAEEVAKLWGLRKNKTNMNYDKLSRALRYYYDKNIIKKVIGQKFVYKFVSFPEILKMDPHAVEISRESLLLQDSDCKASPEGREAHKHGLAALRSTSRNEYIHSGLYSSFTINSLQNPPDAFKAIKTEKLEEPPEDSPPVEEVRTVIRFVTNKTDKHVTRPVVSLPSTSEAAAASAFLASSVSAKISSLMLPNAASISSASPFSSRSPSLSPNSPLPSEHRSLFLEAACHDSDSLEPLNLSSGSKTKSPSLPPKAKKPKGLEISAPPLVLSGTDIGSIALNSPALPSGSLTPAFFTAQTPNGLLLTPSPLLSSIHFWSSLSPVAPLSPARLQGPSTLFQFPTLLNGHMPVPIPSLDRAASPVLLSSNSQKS
Method in brief: as §1

[10] = target: T7, FEV (Homo sapiens, UniProt Q99581 1-238); details: protein: recombinant; tags: N-terminal GST; dsDNA, one strand shown
T7 sequence: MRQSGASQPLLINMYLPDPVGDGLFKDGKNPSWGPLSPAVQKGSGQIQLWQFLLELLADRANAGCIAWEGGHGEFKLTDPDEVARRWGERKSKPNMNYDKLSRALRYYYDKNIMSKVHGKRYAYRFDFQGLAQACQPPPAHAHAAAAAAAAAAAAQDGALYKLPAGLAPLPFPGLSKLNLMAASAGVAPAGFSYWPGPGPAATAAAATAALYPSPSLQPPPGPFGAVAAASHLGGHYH
Method in brief: as §1

[11] = target: ETV5 (Homo sapiens, UniProt P41161 1-510); details: protein: recombinant; tags: N-terminal GST; dsDNA, one strand shown
Method in brief: as §1

[12] = target: HSF1 (Homo sapiens, UniProt Q00613 1-529); details: protein: recombinant; tags: N-terminal GST; chain copies: 3; dsDNA, one strand shown
Method in brief: as §1

[13] = target: T8, SPIC (Homo sapiens, UniProt Q8N5J4 1-248); details: protein: recombinant; tags: N-terminal GST; dsDNA, one strand shown
T8 sequence: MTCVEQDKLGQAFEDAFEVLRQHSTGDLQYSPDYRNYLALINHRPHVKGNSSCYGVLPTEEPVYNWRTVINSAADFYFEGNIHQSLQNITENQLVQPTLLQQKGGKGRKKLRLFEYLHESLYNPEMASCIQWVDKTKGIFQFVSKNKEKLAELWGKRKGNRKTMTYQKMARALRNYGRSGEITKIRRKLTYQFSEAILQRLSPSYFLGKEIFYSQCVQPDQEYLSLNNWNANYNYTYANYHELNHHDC
Method in brief: as §1

[14] = target: ELF4 (Homo sapiens, UniProt Q99607 1-663); details: protein: recombinant; tags: N-terminal GST; dsDNA, one strand shown
Method in brief: as §1

[15] = target: T9, ELK4 (Homo sapiens, UniProt P28324-2 1-405); details: protein: recombinant; tags: N-terminal GST; dsDNA, one strand shown
T9 sequence: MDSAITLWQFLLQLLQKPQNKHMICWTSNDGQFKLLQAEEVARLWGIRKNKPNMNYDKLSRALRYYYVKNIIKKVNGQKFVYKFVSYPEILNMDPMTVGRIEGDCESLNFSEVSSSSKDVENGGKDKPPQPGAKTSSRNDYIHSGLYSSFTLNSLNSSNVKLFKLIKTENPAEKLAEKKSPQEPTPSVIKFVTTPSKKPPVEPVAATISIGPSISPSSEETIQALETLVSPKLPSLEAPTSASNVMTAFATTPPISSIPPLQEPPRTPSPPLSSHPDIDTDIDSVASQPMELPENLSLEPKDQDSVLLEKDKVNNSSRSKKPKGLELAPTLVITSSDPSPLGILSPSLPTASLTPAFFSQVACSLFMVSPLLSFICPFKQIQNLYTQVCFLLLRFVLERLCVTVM
Method in brief: as §1

[16] = target: T10, ETV2 (Homo sapiens, UniProt O00321 1-342); details: protein: recombinant; tags: N-terminal GST; dsDNA, one strand shown
T10 sequence: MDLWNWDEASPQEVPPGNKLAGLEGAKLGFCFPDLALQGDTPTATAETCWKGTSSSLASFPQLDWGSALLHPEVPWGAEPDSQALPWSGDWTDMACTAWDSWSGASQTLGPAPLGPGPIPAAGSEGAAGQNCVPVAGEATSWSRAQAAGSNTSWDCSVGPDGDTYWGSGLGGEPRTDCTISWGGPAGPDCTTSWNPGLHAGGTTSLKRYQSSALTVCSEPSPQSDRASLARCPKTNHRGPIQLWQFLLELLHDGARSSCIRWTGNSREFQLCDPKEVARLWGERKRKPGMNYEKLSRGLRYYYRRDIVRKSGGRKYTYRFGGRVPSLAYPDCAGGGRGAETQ
Method in brief: as §1

[17] = target: T11, ELF3 (Homo sapiens, UniProt P78545 1-371); details: protein: recombinant; tags: N-terminal GST; dsDNA, one strand shown
T11 sequence: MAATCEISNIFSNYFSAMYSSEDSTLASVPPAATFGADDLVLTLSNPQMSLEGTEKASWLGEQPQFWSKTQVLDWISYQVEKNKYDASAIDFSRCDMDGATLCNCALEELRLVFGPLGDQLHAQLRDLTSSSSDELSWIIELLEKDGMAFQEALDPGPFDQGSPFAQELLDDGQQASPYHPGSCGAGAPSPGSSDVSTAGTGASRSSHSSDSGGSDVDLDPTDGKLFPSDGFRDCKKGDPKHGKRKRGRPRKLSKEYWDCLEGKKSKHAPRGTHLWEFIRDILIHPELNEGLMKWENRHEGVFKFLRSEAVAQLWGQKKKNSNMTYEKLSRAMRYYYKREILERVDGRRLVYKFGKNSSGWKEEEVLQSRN
Method in brief: as §1

[18] = target: CRX (Homo sapiens, UniProt O43186 1-299); details: protein: recombinant; tags: N-terminal GST; dsDNA, one strand shown
Method in brief: as §1

[19] = target: ETV1 (Homo sapiens, UniProt P50549 1-477); details: protein: recombinant; tags: N-terminal GST; dsDNA, one strand shown
Method in brief: as §1

Sequence of ELF4 (Q99607 whole entry): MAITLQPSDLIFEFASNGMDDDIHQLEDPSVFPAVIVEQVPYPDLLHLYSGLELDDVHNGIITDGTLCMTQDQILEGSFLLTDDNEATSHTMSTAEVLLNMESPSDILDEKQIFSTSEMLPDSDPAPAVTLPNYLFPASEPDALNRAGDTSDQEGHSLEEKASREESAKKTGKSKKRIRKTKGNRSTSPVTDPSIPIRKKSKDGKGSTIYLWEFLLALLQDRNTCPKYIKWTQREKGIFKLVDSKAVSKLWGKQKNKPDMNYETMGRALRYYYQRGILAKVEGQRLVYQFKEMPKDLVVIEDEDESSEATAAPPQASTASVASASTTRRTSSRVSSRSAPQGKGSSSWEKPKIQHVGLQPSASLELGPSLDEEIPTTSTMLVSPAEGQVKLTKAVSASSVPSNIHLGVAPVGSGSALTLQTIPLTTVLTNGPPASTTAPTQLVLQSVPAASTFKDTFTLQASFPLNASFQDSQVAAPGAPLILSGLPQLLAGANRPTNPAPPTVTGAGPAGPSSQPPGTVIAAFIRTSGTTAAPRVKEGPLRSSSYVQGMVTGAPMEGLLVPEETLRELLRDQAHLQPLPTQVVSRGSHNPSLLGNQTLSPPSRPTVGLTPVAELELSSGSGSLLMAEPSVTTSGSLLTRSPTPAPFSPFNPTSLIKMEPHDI
Sequence of ETV1 (P50549 whole entry): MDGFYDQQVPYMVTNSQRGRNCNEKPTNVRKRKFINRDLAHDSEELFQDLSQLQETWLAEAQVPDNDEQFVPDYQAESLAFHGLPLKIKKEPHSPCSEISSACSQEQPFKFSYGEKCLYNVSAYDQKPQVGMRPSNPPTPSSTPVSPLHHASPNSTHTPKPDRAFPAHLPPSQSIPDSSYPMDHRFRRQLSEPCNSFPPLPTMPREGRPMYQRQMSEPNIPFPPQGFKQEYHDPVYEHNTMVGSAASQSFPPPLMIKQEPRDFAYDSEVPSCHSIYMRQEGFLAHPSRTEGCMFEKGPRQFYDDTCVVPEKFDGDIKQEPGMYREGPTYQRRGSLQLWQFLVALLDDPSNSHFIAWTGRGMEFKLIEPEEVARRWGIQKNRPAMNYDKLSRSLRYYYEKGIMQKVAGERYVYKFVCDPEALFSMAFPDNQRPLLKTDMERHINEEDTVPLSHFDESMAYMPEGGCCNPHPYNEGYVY
Sequence of ELF1 (P32519 whole entry): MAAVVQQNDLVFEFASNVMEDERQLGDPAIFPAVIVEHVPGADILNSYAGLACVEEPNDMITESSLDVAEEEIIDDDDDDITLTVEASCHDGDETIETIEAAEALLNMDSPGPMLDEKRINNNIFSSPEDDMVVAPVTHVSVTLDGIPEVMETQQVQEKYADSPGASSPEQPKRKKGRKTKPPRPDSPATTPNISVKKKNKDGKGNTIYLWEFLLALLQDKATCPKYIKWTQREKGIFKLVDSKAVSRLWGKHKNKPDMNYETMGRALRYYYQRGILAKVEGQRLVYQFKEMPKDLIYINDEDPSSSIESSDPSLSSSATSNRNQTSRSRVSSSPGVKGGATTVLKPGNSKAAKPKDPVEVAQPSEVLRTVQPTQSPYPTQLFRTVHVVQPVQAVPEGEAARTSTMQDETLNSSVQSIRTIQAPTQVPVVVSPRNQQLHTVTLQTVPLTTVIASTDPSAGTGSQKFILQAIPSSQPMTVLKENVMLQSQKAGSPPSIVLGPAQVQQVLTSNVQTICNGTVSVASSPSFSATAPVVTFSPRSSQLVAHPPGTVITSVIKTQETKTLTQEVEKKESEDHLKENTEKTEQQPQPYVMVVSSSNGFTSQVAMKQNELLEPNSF
Sequence of HSF1 (Q00613 whole entry): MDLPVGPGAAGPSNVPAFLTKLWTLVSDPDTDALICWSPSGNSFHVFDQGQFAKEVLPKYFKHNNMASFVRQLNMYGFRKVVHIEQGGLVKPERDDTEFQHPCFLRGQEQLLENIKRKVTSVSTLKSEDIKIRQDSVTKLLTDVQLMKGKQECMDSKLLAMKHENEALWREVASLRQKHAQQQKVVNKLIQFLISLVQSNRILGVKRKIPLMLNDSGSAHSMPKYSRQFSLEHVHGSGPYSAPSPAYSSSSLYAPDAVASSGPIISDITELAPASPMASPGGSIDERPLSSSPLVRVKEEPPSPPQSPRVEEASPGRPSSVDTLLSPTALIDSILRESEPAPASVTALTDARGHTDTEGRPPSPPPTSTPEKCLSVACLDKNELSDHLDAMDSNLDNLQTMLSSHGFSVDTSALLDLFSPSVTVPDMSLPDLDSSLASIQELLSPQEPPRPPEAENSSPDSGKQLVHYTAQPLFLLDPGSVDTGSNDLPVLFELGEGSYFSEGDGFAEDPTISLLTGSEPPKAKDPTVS
Sequence of CRX (O43186 whole entry): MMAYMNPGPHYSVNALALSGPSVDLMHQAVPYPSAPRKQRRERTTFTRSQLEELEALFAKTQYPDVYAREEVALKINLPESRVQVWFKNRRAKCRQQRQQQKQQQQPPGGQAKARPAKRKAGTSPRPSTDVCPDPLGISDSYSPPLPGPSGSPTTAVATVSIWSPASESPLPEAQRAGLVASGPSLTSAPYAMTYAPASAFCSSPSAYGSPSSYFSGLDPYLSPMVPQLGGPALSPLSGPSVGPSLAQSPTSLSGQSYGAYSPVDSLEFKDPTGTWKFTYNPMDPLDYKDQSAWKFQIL
Sequence of ETV5 (P41161 whole entry): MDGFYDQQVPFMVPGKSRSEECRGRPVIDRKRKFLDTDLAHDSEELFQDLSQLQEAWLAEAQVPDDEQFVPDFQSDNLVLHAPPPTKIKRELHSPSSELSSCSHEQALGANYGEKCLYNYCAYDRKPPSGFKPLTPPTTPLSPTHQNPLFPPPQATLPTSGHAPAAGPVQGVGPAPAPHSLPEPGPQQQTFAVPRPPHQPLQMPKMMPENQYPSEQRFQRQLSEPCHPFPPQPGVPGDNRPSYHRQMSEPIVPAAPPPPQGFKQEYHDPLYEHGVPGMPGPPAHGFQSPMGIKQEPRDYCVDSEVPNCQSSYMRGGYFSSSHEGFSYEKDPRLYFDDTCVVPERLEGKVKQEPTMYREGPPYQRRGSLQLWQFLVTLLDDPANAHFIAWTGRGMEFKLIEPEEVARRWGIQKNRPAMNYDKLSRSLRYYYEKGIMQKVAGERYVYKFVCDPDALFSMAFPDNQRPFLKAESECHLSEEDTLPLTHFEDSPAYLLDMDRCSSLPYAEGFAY
Sequence of SPIB (Q01892 whole entry): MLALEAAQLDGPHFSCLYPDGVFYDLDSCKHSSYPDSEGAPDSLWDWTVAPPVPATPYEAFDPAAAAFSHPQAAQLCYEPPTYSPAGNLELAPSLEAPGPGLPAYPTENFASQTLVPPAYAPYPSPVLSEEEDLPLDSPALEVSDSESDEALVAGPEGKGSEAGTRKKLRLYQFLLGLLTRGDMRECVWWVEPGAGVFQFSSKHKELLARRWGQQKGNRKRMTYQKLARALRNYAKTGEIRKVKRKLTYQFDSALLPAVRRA

Q: For ACTTTT, which binding signal [1] is on record?
A: 1.43 fold enrichment (6-mer frequency, TF over GST control)

Q: And the binding signal [2]?
A: 1.32 fold enrichment (6-mer frequency, TF over GST control)

Q: And the binding signal [3]?
A: 1.34 fold enrichment (6-mer frequency, TF over GST control)

Q: What about the binding signal [4] of the same sequence?
A: 1.21 fold enrichment (6-mer frequency, TF over GST control)

Q: What about the binding signal [5] of the same sequence?
A: 1.21 fold enrichment (6-mer frequency, TF over GST control)

Q: What about the binding signal [6] of the same sequence?
A: 1.21 fold enrichment (6-mer frequency, TF over GST control)

Q: And the binding signal [7]?
A: 1.26 fold enrichment (6-mer frequency, TF over GST control)

Q: And the binding signal [8]?
A: 1.34 fold enrichment (6-mer frequency, TF over GST control)

Q: And the binding signal [9]?
A: 1.14 fold enrichment (6-mer frequency, TF over GST control)

Q: And the binding signal [10]?
A: 1.25 fold enrichment (6-mer frequency, TF over GST control)

Q: And the binding signal [11]?
A: 1.27 fold enrichment (6-mer frequency, TF over GST control)

Q: What about the binding signal [12] of the same sequence?
A: 1.25 fold enrichment (6-mer frequency, TF over GST control)

Q: What about the binding signal [13] of the same sequence?
A: 1.35 fold enrichment (6-mer frequency, TF over GST control)

Q: What about the binding signal [14] of the same sequence?
A: 1.32 fold enrichment (6-mer frequency, TF over GST control)

Q: What about the binding signal [15] of the same sequence?
A: 1.25 fold enrichment (6-mer frequency, TF over GST control)

Q: And the binding signal [16]?
A: 1.25 fold enrichment (6-mer frequency, TF over GST control)

Q: What about the binding signal [17] of the same sequence?
A: 1.45 fold enrichment (6-mer frequency, TF over GST control)

Q: What about the binding signal [18] of the same sequence?
A: 1.25 fold enrichment (6-mer frequency, TF over GST control)

Q: What about the binding signal [19] of the same sequence?
A: 1.32 fold enrichment (6-mer frequency, TF over GST control)
